uPA generation – cell surface uPA generation inhibition | 330,000 compounds, 0.31% hits | cell surface uPA generation assay, qHTS | Potency, µM (doses to about 38.3 µM), most hits filed as inhibitors | AID 540303; active = well fitted inhibition curve with a large enough effect; inconclusive = small, poorly fitted or top-dose-only effect; inactive = no such curve, though single readings can be large or run the other way; tested in mouse RAW 264.7 cells; note: nearly all actives have a fitted effect of over 55% in size
IL1B secr inh – inhibitors of inflammasome signaling (IL-1 beta secretion). THP-1 LPS/ATP IL-1B secretion, AlphaLISA, 16 h; active compounds read low. activity change, % at 57.5 µM. 360,000 compounds, 4.7% hits. AID 743279; in the data active = activity change below about -50%; inconclusive = mostly about -30% to -49%
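THP-1 cells pretreated 1 hr with compounds (up to 57.5 uM final), then stimulated with LPS (250 ng/mL final) plus ATP (1.25 mM final); secreted IL-1B measured by AlphaLISA after 16 hr, decreased signal indicating inhibition.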
TDP1 cell noCPT – qHTS for Inhibitors of human tyrosyl-DNA phosphodiesterase 1 (TDP1): qHTS in cells in absence of CPT; DT40 Tdp1-/- hTDP1 cells, no CPT, ATP luminescence, 48 h; Potency, µM (highest dose often 46.2 µM), most hits filed as inhibitors; 420,000 compounds, 15% hits; AID 686978, 2013; note: nearly all actives have a fitted effect of over 55% in size
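Cells were dispensed at 400 per well, compounds added by pin tool, plates incubated ≥48 hr at 37 °C, then CellTiter-Glo added for 30 min at room temperature before luminescence reading. Line: DT40 Tdp1-/- complemented with hTDP1; camptothecin omitted.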
HT1080 IDH1KD tx – HT-1080 IDH1 knockdown cell toxicity (counter line) | HT-1080 IDH1 knockdown viability, ATP luminescence, 48 h | Potency, µM (top dose mostly 46.1 µM), usual class: cytotoxic | 360,000 compounds, 2% hits | AID 686971
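Knockdown cells (IDH1KD HT-1080) received compounds 2 h after plating at 750 cells/well and were kept 48 h at 37 °C in 5% FBS RPMI. A CellTiter-Glo luminescence read gave % activity for curve fitting.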
HT1080-NT tox – kills 2HG-producing HT-1080-NT fibrosarcoma cells; AID 686970; HT-1080-NT fibrosarcoma viability, CellTiter-Glo ATP luminescence, 48 h; 360,000 compounds, 1.6% hits; Potency, µM (doses to about 46.1 µM), actives largely listed as cytotoxic;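 note: NT is the 2HG producing partner of a matched IDH1 knockdown line; nearly all actives have a fitted effect of over 55% in size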
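A 48-hour cytotoxicity screen used HT-1080-NT cells plated 2 hours before compound delivery. ATP-based CellTiter-Glo luminescence measured viability, normalized to DMSO and no-cell controls.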
DT40 TDP1 CPT – growth inhibition of DT40 Tdp1-/-;hTDP1 cells with camptothecin (screen for TDP1 inhibitors); AID 686979; chicken DT40 Tdp1-/-;hTDP1 cells + 20 nM CPT, ATP luminescence, 48 h; 420,000 compounds, 12% hits; Potency, µM (titrated, usually from 46.2 µM), actives largely listed as inhibitors; note: nearly all actives have a fitted effect of over 55% in size
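Chicken DT40 Tdp1-/- cells stably complemented with human TDP1 were seeded at 400 cells/well in medium containing 20 nM camptothecin, exposed to pin-transferred compounds, and grown at 37 °C for at least 48 hr. Viability was read as ATP luminescence.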
A number is an active result; [ ] = dose if it differs, or a comment. Hits are enriched below; roughly 19% of the tested compounds scored in any of these assays. Unless noted, calls come from the whole dose curve; as a rule, active = well fitted curve in the direction sought with a large enough effect; inconclusive = small, poorly fitted or top-dose-only effect, or another doubt; inactive = no such curve, though single readings can be large; an effect the other way counts as inactive or inconclusive.

For Nc1nc2c(ncn2C2C[C@H](O)[C@@H](CO)O2)c(=O)[nH]1 (stereo partly drawn) the results were uPA generation inactive, IL1B secr inh inactive, TDP1 cell noCPT 6.51µM, HT1080 IDH1KD tx inconclusive, HT1080-NT tox inconclusive and DT40 TDP1 CPT 10.3µM.
Screening COc1cc(NC(=O)Cn2c(=O)n(Cc3ccco3)c(=O)c3sc4ccccc4c32)cc(OC)c1 returned TDP1 cell noCPT inactive and DT40 TDP1 CPT inactive.
COC(=O)[C@@]12C[C@@H](CC(=O)N3CCN(C(=O)C4CC4)CC3)C(=O)N(Cc3ccco3)C1=CCC(C)(C)C2 was read as IL1B secr inh inactive, TDP1 cell noCPT inconclusive, HT1080 IDH1KD tx inactive, HT1080-NT tox inactive and DT40 TDP1 CPT inconclusive.
COc1ccccc1NC(=O)c1ccccc1NC(=O)c1ccccn1 was read as uPA generation inactive, IL1B secr inh inactive, TDP1 cell noCPT inconclusive, HT1080 IDH1KD tx inactive, HT1080-NT tox inactive and DT40 TDP1 CPT inconclusive.
For CCOc1ccc(CNC(=O)c2ccccc2NC(=O)C2=CSCCO2)cc1 the results were uPA generation inactive, IL1B secr inh inactive, TDP1 cell noCPT inconclusive, HT1080 IDH1KD tx inactive, HT1080-NT tox inactive and DT40 TDP1 CPT inconclusive.
COc1ccc(S(N)(=O)=O)cc1C(=O)N(C)CC(=O)Nc1ccc(N2CCOCC2)cc1 was read as uPA generation inconclusive, IL1B secr inh inactive, TDP1 cell noCPT inactive, HT1080 IDH1KD tx inactive, HT1080-NT tox inactive and DT40 TDP1 CPT inactive.
Screening CC(=O)c1cccc(NC(=O)Nc2ccc3c(c2)N(C)C(=O)CS3)c1 returned uPA generation inactive, IL1B secr inh inconclusive, TDP1 cell noCPT 16µM, HT1080 IDH1KD tx inconclusive, HT1080-NT tox inconclusive and DT40 TDP1 CPT 16µM.
For COc1cc(/C=C(\C#N)C(=O)Nc2cccc(C(=O)O)c2)ccc1OCc1ccc(C)cc1 the results were uPA generation inactive, IL1B secr inh inactive, TDP1 cell noCPT inactive, HT1080 IDH1KD tx inactive, HT1080-NT tox inactive and DT40 TDP1 CPT inactive.
Screening CCOC(=O)c1cccc(C(=O)OCC)n1 returned uPA generation inactive, IL1B secr inh inactive, TDP1 cell noCPT inactive, HT1080 IDH1KD tx inactive, HT1080-NT tox inactive and DT40 TDP1 CPT inactive.
`COC(=O)c1ccc(S(=O)(=O)NC(C)(C)C)n1C` gave uPA generation inactive, IL1B secr inh inactive, TDP1 cell noCPT inactive, HT1080 IDH1KD tx inactive, HT1080-NT tox inactive and DT40 TDP1 CPT inactive.
COc1ccccc1CNc1nc(NC(C)C)nc2ccsc12 was read as IL1B secr inh -98, TDP1 cell noCPT 12µM, HT1080 IDH1KD tx inconclusive, HT1080-NT tox inconclusive and DT40 TDP1 CPT 12µM.
`COc1ccc(C2N(C(=O)c3ccccc3)CCN2C(=O)c2ccc(C)cc2)cc1` (stereo not drawn) gave uPA generation inactive, IL1B secr inh inactive, TDP1 cell noCPT inconclusive, HT1080 IDH1KD tx inactive, HT1080-NT tox inactive and DT40 TDP1 CPT 29µM.
For Cc1cccc(NC(=O)c2ccc(NS(=O)(=O)c3cccc4cccnc34)cc2)c1 the results were uPA generation inactive, IL1B secr inh inactive, TDP1 cell noCPT inactive, HT1080 IDH1KD tx inactive, HT1080-NT tox inconclusive and DT40 TDP1 CPT inactive.
COc1cccc(Cn2c(=O)c(-c3cc(F)cc(F)c3)nc3cnc(N4CCOCC4)nc32)c1 was read as TDP1 cell noCPT inactive and DT40 TDP1 CPT inactive.
COc1cccc2c(=O)cc(C)n(CC(=O)Nc3ccc(C)c(C)c3)c12 was read as uPA generation inactive, IL1B secr inh inactive, TDP1 cell noCPT 15µM, HT1080 IDH1KD tx inactive, HT1080-NT tox inconclusive and DT40 TDP1 CPT inconclusive.
Screening COc1cccc(Nc2nc(C(N)c3ccccc3)cs2)n1 (stereo not drawn) returned IL1B secr inh -71, TDP1 cell noCPT 12µM, HT1080 IDH1KD tx inconclusive, HT1080-NT tox inconclusive and DT40 TDP1 CPT 9.2µM.
Screening COC(=O)CN1C(=O)[C@H]2[C@@H](/C=C/c3ccccc3)N3C(=O)CN(Cc4ccc(-c5ccccc5)cc4)C(=O)[C@@]3(C)[C@H]2C1=O returned uPA generation inactive, IL1B secr inh inactive, TDP1 cell noCPT inconclusive, HT1080 IDH1KD tx inactive, HT1080-NT tox inconclusive and DT40 TDP1 CPT 26µM.
`COc1cc(NC(=O)CCc2nnc3ccc(N4CCOCC4)nn23)cc(OC)c1OC` gave uPA generation inactive, IL1B secr inh inactive, TDP1 cell noCPT inactive, HT1080 IDH1KD tx inactive, HT1080-NT tox inactive and DT40 TDP1 CPT inactive.
For COc1ccc(CNc2ncc(-c3ccc(Cl)cc3)n2C)c(OC)c1OC the results were uPA generation inactive, IL1B secr inh inactive, TDP1 cell noCPT inconclusive, HT1080 IDH1KD tx inactive, HT1080-NT tox inactive and DT40 TDP1 CPT inconclusive.
Screening CCOC(=O)c1c(S(=O)(=O)N2CCCC(C(=O)NCc3ccccc3OC)C2)c(C)n(C)c1C (stereo not drawn) returned TDP1 cell noCPT inactive and DT40 TDP1 CPT inactive.
COCCCNC(=S)N1CCC(C(=O)c2ccc3c(c2)OCCO3)CC1 was read as uPA generation inactive, IL1B secr inh inactive, TDP1 cell noCPT inactive, HT1080 IDH1KD tx inactive, HT1080-NT tox inactive and DT40 TDP1 CPT inconclusive.
`CCc1cccc(CN2CCC(CNC(=O)Nc3ccc(Cl)cc3)CC2)c1` gave uPA generation inactive, IL1B secr inh inactive, TDP1 cell noCPT inconclusive, HT1080 IDH1KD tx inactive, HT1080-NT tox inactive and DT40 TDP1 CPT inconclusive.
`O=c1c2c3c(sc2n2cnnc2n1Cc1ccccc1)CN(Cc1ccccc1)CC3` gave uPA generation inactive, IL1B secr inh inactive, TDP1 cell noCPT 15µM, HT1080 IDH1KD tx inactive, HT1080-NT tox inactive and DT40 TDP1 CPT 16µM.
Cc1cc(O)cc(O)c1-c1onc(C(F)(F)F)c1-c1cscn1 was read as uPA generation inactive, IL1B secr inh inactive, TDP1 cell noCPT 10.3µM, HT1080 IDH1KD tx inactive, HT1080-NT tox inactive and DT40 TDP1 CPT 18.4µM.
`CCc1ccc(S(=O)(=O)Nc2cccc(-c3ccc4nncn4n3)c2)s1` gave uPA generation inactive, IL1B secr inh inactive, TDP1 cell noCPT 15µM, HT1080 IDH1KD tx inconclusive, HT1080-NT tox inconclusive and DT40 TDP1 CPT inconclusive.
Cc1cc(=O)c(C(=O)NCCc2ccccn2)c2n1-c1ccccc1SC(c1cccs1)C2 (stereo not drawn) was read as TDP1 cell noCPT inactive and DT40 TDP1 CPT inactive[9.04 µM].
Screening O=C(CCC1N=C2c3ccccc3N=C(SCc3cccc(F)c3)N2C1=O)NC1CCCCC1 (stereo not drawn) returned TDP1 cell noCPT inactive and DT40 TDP1 CPT inactive.
Screening Cc1ccc(NC(=O)CSc2nc3ccccc3c(=O)n2CCCC(=O)N2CCCC2)cc1 returned uPA generation inactive, IL1B secr inh inactive, TDP1 cell noCPT 21µM, HT1080 IDH1KD tx inactive, HT1080-NT tox inactive and DT40 TDP1 CPT 18µM.
For COc1c(OC(C)=O)ccc(/C=C/c2ccc3cccc(OCc4ccccc4)c3n2)c1[N+](=O)[O-] the results were uPA generation inactive, IL1B secr inh -50, TDP1 cell noCPT 15µM, HT1080 IDH1KD tx inconclusive, HT1080-NT tox inconclusive and DT40 TDP1 CPT 15µM.
